Reference: the supplement of paper PMC8728848
The full list was thinned out, with the strongest signals kept by preference.

Assays:
Assay in all cases: glycan array binding signal (z-score within array); higher = stronger binding
Details in all cases: glycan notation: IUPAC condensed, linker removed
[1] = target: Fuc(a1-2)Gal(b1-3)[Fuc(a1-4)]GlcNAc(b1-2)Man(a1-3)[Fuc(a1-2)Gal(b1-3)[Fuc(a1-4)]GlcNAc(b1-2)Man(a1-6)]Man(b1-4)GlcNAc(b1-4)GlcNAc
In short: (§1)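 From the Consortium for Functional Glycomics database, 3228 arrays were curated, keeping only those whose protein sequence was available. Binding is given as a within-array Z-score averaged across arrays sharing a protein sequence and across linkers. Negative Z-scores can be read as non-binding.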

[2] = target: Fuc(a1-2)[Gal(a1-3)]Gal(b1-4)GlcNAc
In short: as §1

[3] = target: Fuc(a1-2)[GalNAc(a1-3)]Gal(b1-3)GalNAc(a1-3)[Fuc(a1-2)]Gal(b1-4)GlcNAc
In short: as §1

[4] = target: Fuc(a1-3)[Gal(b1-4)]GlcNAc(b1-6)[Gal(b1-3)GlcNAc(b1-3)]Gal(b1-4)Glc
In short: as §1

[5] = target: Fuc(a1-3)[Gal(b1-4)]GlcNAc6S
In short: as §1

[6] = target: Fuc(a1-3)[Gal3S(b1-4)]GlcNAc
In short: as §1

[7] = target: Gal(a1-3)Gal(b1-4)[Fuc(a1-3)]GlcNAc(b1-2)Man(a1-3)[Gal(a1-3)Gal(b1-4)[Fuc(a1-3)]GlcNAc(b1-2)Man(a1-6)]Man(b1-4)GlcNAc(b1-4)GlcNAc
In short: as §1

[8] = target: Gal(b1-3)GalNAc(b1-4)Gal(b1-4)Glc
In short: as §1

[9] = target: Gal(b1-4)GlcNAc(b1-3)Gal(b1-4)Glc
In short: as §1

[10] = target: Gal3S(b1-4)[Fuc(a1-3)]Glc6S
In short: as §1

Gal3S4S(b1-4)GlcNAc = target: Gal3S4S(b1-4)GlcNAc
In short: as §1

Gal3S6S(b1-4)GlcNAc6S = target: Gal3S6S(b1-4)GlcNAc6S
In short: as §1

Gal4S6S(b1-4)GlcNAc = target: Gal4S6S(b1-4)GlcNAc
In short: as §1

Gal6S(b1-4)Glc6S = target: Gal6S(b1-4)Glc6S
In short: as §1

Gal6S(b1-4)GlcNAc = target: Gal6S(b1-4)GlcNAc
In short: as §1

Gal6S(b1-4)GlcNAc6S = target: Gal6S(b1-4)GlcNAc6S
In short: as §1

GalNAc(b1-3)GalNAc = target: GalNAc(b1-3)GalNAc
In short: as §1

[11] = target: GlcNAc(a1-4)Gal(b1-4)GlcNAc(b1-3)Gal(b1-4)[Fuc(a1-3)]GlcNAc(b1-3)Gal(b1-4)[Fuc(a1-3)]GlcNAc
In short: as §1

[12] = target: GlcNAc(a1-6)Gal(b1-4)GlcNAc
In short: as §1

GlcNAc(b1-3)Gal(b1-4)Glc = target: GlcNAc(b1-3)Gal(b1-4)Glc
In short: as §1

[13] = target: GlcNAc(b1-4)[GlcNAc(b1-6)]GalNAc
In short: as §1

[14] = target: Man(a1-3)[Man(a1-6)]Man(a1-6)[Man(a1-3)]Man
In short: as §1

[15] = target: Neu5Ac(a2-3)Gal(b1-4)[Fuc(a1-3)]GlcNAc(b1-3)GalNAc
In short: as §1

[16] = target: Neu5Ac(a2-3)[GalNAc(b1-4)]Gal(b1-4)Glc
In short: as §1

[17] = target: Neu5Ac(a2-6)Gal(b1-4)GlcNAc
In short: as §1

[18] = target: Neu5Ac(a2-6)Gal(b1-4)GlcNAc(b1-2)Man(a1-6)Man(b1-4)GlcNAc(b1-4)GlcNAc
In short: as §1

B1: Pp2-A2 (Arabidopsis thaliana), Q07098 (protein)
chain: MPSNGDLDRQIEQLMECKPLSEADVRTLCDQARAILVEEYNVQPVKCPVTVCGDIHGQFYDLIELFRIGGNAPDTNYLFMGDYVDRGYYSVETVSLLVALKVRYRDRLTILRGNHESRQITQVYGFYDECLRKYGNANVWKYFTDLFDYLPLTALIESQVFCLHGGLSPSLDTLDNIRSLDRIQEVPHEGPMCDLLWSDPDDRCGWGISPRGAGYTFGQDIAAQFNHNNGLSLISRAHQLVMEGFNWCQDKNVVTVFSAPNYCYRCGNMAAILEIGENMEQNFLQFDPAPRQVEPDTTRKTPDYFL
- glycan array binding signal (z-score) [1]: 2.08
- glycan array binding signal (z-score) [2]: -0.404
- glycan array binding signal (z-score) [3]: 0.21
- glycan array binding signal (z-score) [4]: -0.662
- glycan array binding signal (z-score) [5]: 0.633
- glycan array binding signal (z-score) [6]: -0.461
- glycan array binding signal (z-score) [7]: -0.298
- glycan array binding signal (z-score) [8]: -0.181
- glycan array binding signal (z-score) [9]: -0.032
- glycan array binding signal (z-score) [10]: 4.36
- glycan array binding signal (z-score) (Gal3S4S(b1-4)GlcNAc): 6.14
- glycan array binding signal (z-score) (Gal3S6S(b1-4)GlcNAc6S): 4.5
- glycan array binding signal (z-score) (Gal4S6S(b1-4)GlcNAc): 4.54
- glycan array binding signal (z-score) (Gal6S(b1-4)Glc6S): 4.11
- glycan array binding signal (z-score) (Gal6S(b1-4)GlcNAc): -0.117
- glycan array binding signal (z-score) (Gal6S(b1-4)GlcNAc6S): 2.28
- glycan array binding signal (z-score) (GalNAc(b1-3)GalNAc): -0.683
- glycan array binding signal (z-score) [11]: 5.17
- glycan array binding signal (z-score) [12]: -0.835
- glycan array binding signal (z-score) (GlcNAc(b1-3)Gal(b1-4)Glc): -0.721
- glycan array binding signal (z-score) [13]: -0.771
- glycan array binding signal (z-score) [14]: 0.061
- glycan array binding signal (z-score) [15]: 4.64
- glycan array binding signal (z-score) [16]: -0.213
- glycan array binding signal (z-score) [17]: -0.266
- glycan array binding signal (z-score) [18]: -0.465
